Vif-A3G inh – qHTS for Inhibitors of Vif-A3G Interactions: qHTS | HeLa A3G-eYFP + Vif (tagged APOBEC3G with the HIV-1 protein that degrades it), YFP fluorescence, overnight | Potency, µM (highest dose often 46.1 µM), for inactives: at the highest dose activity, negative = active, most hits filed as inhibitors | actives 0.076% (n = 410,000) | AID 602310, 2012; also: potency is read from the fitted curve at half-maximal effect; % is scaled to controls: 0 for no effect and ±100 for the full control effect; nearly all actives have a fitted effect of over 60% in size
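HeLa cells stably expressing Vif and C-terminally eYFP-tagged A3G, seeded overnight at 37 deg C, then exposed to compound by pintool overnight at 37 deg C. Rise in yellow fluorescence (Ex 488/Em 500-530, Acumen) marks blocked Vif-driven A3G degradation.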
PLK1 PBD inh – qHTS for Inhibitors of PLK1-PDB (polo-like kinase 1 - polo-box domain): Primary Screen | Serine/threonine-protein kinase PLK1 (Homo sapiens), P53350 | Plk1 PBD binding of FITC phosphopeptide, fluorescence polarization | Potency, µM, for the others: max response, negative = inhibition, hits mostly inhibitors | actives 2.8% (n = 360,000) | AID 720504, 2013; also: potency is read from the fitted curve at half-maximal effect; series mostly up to about 57 µM; % is scaled to controls: 0 for no effect and ±100 for the full control effect; nearly all actives have a fitted effect of over 65% in size
Vif-A3F inh – qHTS for Inhibitors of Vif-A3F Interactions: qHTS; AID 602313, 2012; actives 0.2% (n = 390,000); HeLa A3F-eYFP + Vif (tagged APOBEC3F with the HIV-1 protein that degrades it), YFP fluorescence increase; Potency, µM (titrated, usually from 46.1 µM), for inactives: top-dose activity, negative = active; also: potency is read from the fitted curve at half-maximal effect; % of control where 0% means no effect; nearly all actives have a fitted effect of over 65% in size
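Fluorescence increase (Ex 488/Em 500-530) after overnight compound treatment at 37 deg C flags inhibition of Vif-driven A3F-eYFP loss in stable HeLa A3F-eYFP/Vif cells seeded overnight beforehand.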
TSHR antag – Antagonists of the Thyroid Stimulating Hormone Receptor: HTS campaign; Thyrotropin receptor (Homo sapiens), P16473; TSHR-expressing cells, TSH-stimulated cAMP HTRF, 2 h; stronger effect = lower value; activity change, negative = inhibition, % at 11.5 µM; actives 0.2% (n = 330,000); AID 504810, 2011;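 active = activity change below a set negative limit, meaning inhibition stronger than a set level, cut at about -70% in these data; inconclusive = activity change between two set negative limits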; also: % is scaled to controls: 0 for no effect and ±100 for the full control effect
Target sequence (P16473 whole entry, looked up): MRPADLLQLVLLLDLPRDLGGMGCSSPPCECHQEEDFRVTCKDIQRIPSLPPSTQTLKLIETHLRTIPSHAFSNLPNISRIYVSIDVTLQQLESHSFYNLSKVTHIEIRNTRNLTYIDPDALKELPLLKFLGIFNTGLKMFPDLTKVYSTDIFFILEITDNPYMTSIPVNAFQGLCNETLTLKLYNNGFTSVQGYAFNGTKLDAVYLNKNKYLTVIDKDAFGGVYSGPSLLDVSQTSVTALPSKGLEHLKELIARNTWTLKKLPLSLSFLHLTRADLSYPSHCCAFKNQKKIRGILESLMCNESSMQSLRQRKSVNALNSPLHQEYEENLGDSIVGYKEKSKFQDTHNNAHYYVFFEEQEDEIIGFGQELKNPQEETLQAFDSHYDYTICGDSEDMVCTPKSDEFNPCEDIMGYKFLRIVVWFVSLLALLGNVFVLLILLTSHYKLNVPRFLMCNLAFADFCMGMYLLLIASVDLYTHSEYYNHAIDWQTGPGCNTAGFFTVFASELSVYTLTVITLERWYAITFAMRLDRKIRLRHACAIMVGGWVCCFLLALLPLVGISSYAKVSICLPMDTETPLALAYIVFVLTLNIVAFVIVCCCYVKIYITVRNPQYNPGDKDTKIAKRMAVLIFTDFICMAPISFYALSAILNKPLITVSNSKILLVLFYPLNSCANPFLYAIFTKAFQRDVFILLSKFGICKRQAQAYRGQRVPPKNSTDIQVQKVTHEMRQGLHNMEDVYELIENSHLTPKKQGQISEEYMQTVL
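Antagonism was scored as loss of TSH-driven cAMP in TSHR cells, stimulated with 4nM TSH (EC80) for 2 hours at 37 deg C and detected by homogeneous HTRF competition immunoassay.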
VDR inh – Inhibitors of the vitamin D receptor (VDR): qHTS; Vitamin D3 receptor (Homo sapiens), P11473; actives 0.93% (n = 400,000); Potency, µM, without a hit: max response, negative = inhibition, most hits filed as inhibitors; VDR-SRC2-3 peptide fluorescence polarization, 2 h; also: potency is read from the fitted curve at half-maximal effect; % is scaled to controls: 0 for no effect and ±100 for the full control effect
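Fluorescence polarization assay of small-molecule disruption of VDR binding to coregulator peptide SRC2-3. Compounds and controls pin-transferred, then read after 2 h incubation at ambient room temperature.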
* = called active by the depositor; ? = inconclusive; . = not tested or not shown. In the library only some 3.1% were active in any assay of this set; here they are far more common. Unless noted, calls follow the shape of the dose curve; as a rule, active = well fitted curve in the direction sought with a large enough effect; inconclusive = small, poorly fitted or top-dose-only effect, or another doubt; inactive = no such curve, though single readings can be large; an effect the other way counts as inactive or inconclusive.

SMILES | Vif-A3G inh | PLK1 PBD inh | Vif-A3F inh | TSHR antag | VDR inh
COc1cc(C(c2c(C(=O)O)[nH]c3ccccc23)c2c(C(=O)O)[nH]c3ccccc23)ccc1OCc1ccccc1 | 0% | 8.4µM* | 15% | -5 | 11%
COc1ccc2nc(N3C(=O)/C(=C/c4ccccc4)NC3=S)sc2c1 | 5µM* | -14% | 13µM* | -27 | -10%
CC(C)c1ccc(Nc2c([N+](=O)[O-])c(=O)n(C)c3ccccc23)cc1 | 4% | 5% | 0% | 18 | -8%
CCCc1cc(CN2CCOCC2)c(O)c(CN2CCOCC2)c1O | -6% | 6.7µM* | 9% | . | 22µM*
C1=Nc2ccccc2/C1=C/c1c[nH]c2ccccc12 | -12% | . | . | . | .
NC(N)=NCCC[C@H](NC(=O)[C@H](Cc1ccccc1)NC(=O)[C@@H]1CCCN1C(=O)[C@H](CO)NC(=O)[C@H](Cc1ccccc1)NC(=O)CNC(=O)[C@@H]1CCCN1C(=O)[C@@H]1CCCN1C(=O)[C@@H](N)CCCN=C(N)N)C(=O)O | . | . | . | . | 2%
O=C/C(=C\Nc1ccccn1)c1nc2ccccc2o1 | ? | -9% | 28µM* | 2 | -13%
CCN(CC)S(=O)(=O)c1ccc2[nH]c(=O)cc(C(=O)Nc3cccc(C(C)=O)c3)c2c1 | -6% | 8% | 0% | 0 | 14%
C=C(CC[C@]12OC(C(=O)O)C(O)(C(=O)O)C(C(=O)O)(O1)C(OC(=O)/C=C/[C@@H](C)C[C@@H](C)CC)C2O)[C@@H](OC(C)=O)[C@H](C)Cc1ccccc1 (some centres not stated) | 3% | . | . | . | .
O=C(Nc1ccc(N2CCCC2)c(Cl)c1)c1ccccc1[N+](=O)[O-] | -6% | 27µM* | -10% | 1 | -26%
CCCN1CNc2c(c(=O)[nH]c(=S)n2CCc2ccsc2)C1 | . | . | . | . | -9%
CCOC(=O)C1CCN(S(=O)(=O)c2ccc3c(c2)CCN3C(=O)C2CCC2)CC1 | 1% | 27µM* | 1% | 6 | ?
CCN(CC(=O)NC(C)C)C(=O)c1ccc(S(=O)(=O)N(C)c2ccccc2OC)cc1 | 3% | 3µM* | 3% | 14 | ?
CN1C(C(=O)c2ccccc2)=C(OC(=O)c2ccc(Br)cc2)c2ccccc2S1(=O)=O | 2% | . | 1% | . | -15%
Cn1c(/C(C#N)=C/c2cccc(O)c2)nc2ccccc21 | -12% | 27µM* | -3% | 8 | 79µM*
COc1cc(C(=S)N2CCOCC2)cc(OC)c1OC | 2% | 27µM* | 0% | -1 | ?
O=C(O)c1ccc(-c2ccccc2)[nH]c1=O | 6% | 24µM* | 2% | -3 | ?
COc1ccc(CCNCC(=O)Nc2ccccc2C(F)(F)F)cc1 | -4% | 27µM* | 8% | 36 | -26%
Cc1ccc2[nH]c(=O)c(CN(CCCO)Cc3nnnn3Cc3ccccc3)cc2c1 | 0% | . | . | . | ?
NNC(=O)CSc1c(-c2ccccc2)c2cc(Cl)ccc2[nH]c1=O | 2% | -26% | -1% | -3 | -16%
CCc1ccc(Nc2nc(N3CCOCC3)nc(N3CCOCC3)n2)cc1 | 2% | -20% | 4% | -2 | 4%
CCCN1CNc2c(c(=O)[nH]c(=S)n2CCc2ccccn2)C1 | . | . | . | . | -6%
COc1ccc(S(=O)(=O)N2CCCC2C(=O)Nc2nnc(-c3cccnc3)s2)cc1 (configuration not stated) | 1% | 27µM* | -1% | 24 | ?
COc1cc(/C=C/C(=O)OCC(=O)Nc2ccc(S(N)(=O)=O)cc2)ccc1O | 0% | 13µM* | 0% | -7 | -9%
CCn1cc(C(=O)NCc2ccccc2OC)c(=O)c2cc(S(=O)(=O)N3CCCCC3)ccc21 | -1% | . | -5% | . | -7%
SMILES | Vif-A3G inh | PLK1 PBD inh | Vif-A3F inh | TSHR antag | VDR inh
CC(=O)Nc1cccc(C(=O)/C=C/c2ccc(/C=C/C(=O)c3cccc(NC(C)=O)c3)cc2)c1 | . | . | . | -18 | .
COc1cc(/C=C2\SC(=S)N(CCC(=O)Nc3ccc(O)cc3)C2=O)cc(OC)c1OC | -9% | 30µM* | -3% | -44 | -21%
Cc1[nH][nH]c(=O)c1C(c1ccc(-c2ccc(Cl)c(Cl)c2)o1)c1c(C)[nH][nH]c1=O | ? | 15µM* | 0% | 3 | 79µM*
Cc1cc(S(=O)(=O)N2CCOCC2)ccc1F | 1% | 30µM* | 8% | 4 | -21%
Cc1ccc(S(=O)(=O)N2CCOCC2)cc1NC(=O)CSc1ccccn1 | 6% | 30µM* | -3% | 2 | -4%
O=c1[nH]c2cc([N+](=O)[O-])cc([N+](=O)[O-])c2[nH]c1=O | . | . | . | . | -2%
CC1CC1C(=O)OCC(=O)Nc1ccccc1Oc1ccccc1 (configuration not stated) | 4% | 27µM* | 0% | -3 | -25%
CCOC(=O)CNC(=O)CSc1ncnc2c1cnn2-c1ccc(Cl)cc1 | -5% | 24µM* | -6% | -8 | -7%
O=C(Nc1ccc(Br)cc1)c1cccc(S(=O)(=O)Nc2ccc(Br)cc2)c1 | . | . | . | . | 1%
COc1cc(C2NC(=O)C(C#N)=C(S)N2c2ccccc2)ccc1OC(C)C (configuration not stated) | -1% | -23% | 7% | 11 | 35µM*
Cc1ccc(Nc2c(-c3ccc(C)o3)nc3cnccn23)cc1 | -9% | 14µM* | 1% | 3 | 71µM*
CC(C)CCSc1cc(NCCO)c([N+](=O)[O-])c2nonc12 | -2% | -26% | -17% | -15 | -10%
CSc1ccccc1C(=O)Nc1cc2c(cc1C(=O)O)OCCCO2 | 2% | 30µM* | 6% | 9 | -18%
CCn1c(=O)n(-c2ccc(F)cc2)c(=O)c2sc3ccccc3c21 | 3% | . | -7% | . | 6%
Cc1c(-c2ccccc2)sc(N)c1C(=O)N1CCOCC1 | 3% | 24µM* | 1% | -11 | -4%
O=C(COc1ccc(Cl)cc1Cl)NC(=S)N1CCCc2ccccc21 | -8% | 27µM* | -5% | 4 | 18%
O=S(=O)(c1ccccc1)N1CCN(S(=O)(=O)c2ccccc2)CC1 | 1% | . | . | . | 3%
COc1cccc(N=Cc2c[nH][nH]c2=O)c1 | -1% | 27µM* | 6% | 7 | ?
Cc1nnsc1C(=O)N/N=C/c1c(F)cccc1Cl | 0% | -1% | -11% | 4 | -17%
Cc1cccc(-n2c(O)c(C=Nc3ccc4c(c3)OCO4)c3ccccc3c2=O)n1 | 1% | -23% | 0% | 1 | -2%
Cc1ccc(/C=N/n2c(C)nnc2C)s1 | 0% | 27µM* | . | -7 | -21%
